High-throughput results as filed in PubChem.
Sampled rows, rich in hits. Any-hit rate of the full collection: about 4.1%.
hcDAF12 agonist – H. contortus DAF-12 activation, primary screen. hit rate 1.4% among 370,000. activation, % at 6.8 µM. HEK293 hcDAF-12 lit1-tk-luc reporter, luminescence; 0% DMSO, 100% Δ7-dafachronic acid. AID 652067;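 active = activation above the mean of all tested compounds plus 3 SD, cut at about 5.5% in these data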
ssDAF12 agonist – S. stercoralis DAF-12 activation, primary screen; AID 652126; hit rate 1% among 370,000; activation, % at 6.8 µM; HEK293 ssDAF-12/GRIP1 lit1-tk-luc reporter, luminescence; % of 3 µM dafachronic acid response;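 active = activation above the mean over all tested compounds plus 3 SD, cut at about 0.9% in these data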
DAX1 inh-1 – blocks DAX1 repression of SF-1 activated StAR promoter. inhibition, % at 6.8 µM. hit rate 1.1% among 370,000. HEK293T StAR-luciferase reporter, SF-1/DAX-1 repression relief;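 active = inhibition above the mean over all tested compounds plus 3 SD, cut at about 3.6% in these data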;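 note: higher inhibition means more luminescence from relief of DAX-1 repression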
hgDAF12 agonist – activates the H. glycines DAF-12 receptor ligand-binding domain; HEK293 GAL4-hgDAF12 UAS-luciferase reporter, agonist luminescence; normalized to butyrate control; activation, % at 6.8 µM; hit rate 1.8% among 370,000; AID 687014;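 active = activation above a cutoff set at the mean of all screened compounds plus 3 SD, cut at about 10% in these data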
DAX1 inh-2 – inhibitors of human orphan nuclear receptor DAX1 (NR0B1); HEK293 Gal4-DAX1 luciferase reporter, luminescence; hit rate 0.99% among 340,000; P51843; inhibition, % at 6.75 µM;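 active = inhibition above the mean over all tested compounds plus 3 SD, cut at about 4.2% in these data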;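 note: inhibition shows as a rise in luminescence from relieved DAX1 repression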
DAX1 inh confirm – NR0B1 (human) inhibition, confirmation | hit rate 87% among 2,400 | inhibition, % at 6.8 µM | shares compounds with DAX1 inh-1 | HEK293T StAR-promoter luciferase reporter, SF-1/DAX-1 repression;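 active = inhibition above the average of every tested compound plus 3 SD, cut at about 3.8% in these data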;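 note: active compounds raise luminescence by relieving repression of the StAR reporter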
Target sequence (P51843 whole entry, looked up): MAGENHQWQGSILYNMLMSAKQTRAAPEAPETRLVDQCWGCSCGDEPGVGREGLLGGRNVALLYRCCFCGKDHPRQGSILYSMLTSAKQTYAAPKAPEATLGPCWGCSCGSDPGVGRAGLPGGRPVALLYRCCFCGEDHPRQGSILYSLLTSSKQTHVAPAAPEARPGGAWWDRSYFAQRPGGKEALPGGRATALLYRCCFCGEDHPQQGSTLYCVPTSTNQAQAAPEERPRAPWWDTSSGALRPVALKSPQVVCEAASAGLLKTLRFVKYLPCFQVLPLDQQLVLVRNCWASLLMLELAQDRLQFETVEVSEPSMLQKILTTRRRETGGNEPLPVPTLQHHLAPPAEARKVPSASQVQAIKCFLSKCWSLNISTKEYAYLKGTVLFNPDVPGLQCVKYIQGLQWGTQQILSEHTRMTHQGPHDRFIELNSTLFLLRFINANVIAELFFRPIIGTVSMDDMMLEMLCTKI
SF1 mutant ctr – nonselective inhibitor or artifact in SF-1 mutant DAX1 counter-screen; shares compounds with DAX1 inh-1; HEK293 StAR-luciferase, SF-1 AF2 mutant, luminescence; inhibition, % at 6.8 µM; hit rate 78% among 2,400; AID 652136;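 active = inhibition above the mean of all tested compounds plus 3 SD, cut at about 3% in these data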
Of the large screens only hits and unclear results are named; the others gave an inactive call (follow-up assays come after a bar, where shown).

O=C(CSc1nnc(-c2ccncc2)o1)Nc1cc(F)ccc1F	DAX1 inh-1 4.9, hgDAF12 agonist 13 | DAX1 inh confirm 5.2 | SF1 mutant ctr 5.9
O=C(COc1ccccc1)Nc1cccc(-c2ccc(N3CCOCC3)nn2)c1	DAX1 inh-1 7.9, hgDAF12 agonist 13 | DAX1 inh confirm 5.3 | SF1 mutant ctr inactive
CCn1c(SCC(=O)N2CCCCCC2)nc2c([nH]c3ccccc32)c1=O	none
C/C(=N\NC(N)=O)c1ccc(-n2ccnc2)cc1	none
O=C(CCc1nc2ccccc2c(=O)[nH]1)Nc1ccc(F)c([N+](=O)[O-])c1	none
O=C(Nc1ccc(Cl)cc1)OC[C@@H]1CSCCS(=O)(=O)N1	DAX1 inh-1 5.0 (no result: DAX1 inh-2) | DAX1 inh confirm inactive | SF1 mutant ctr inactive
Cc1ccc(NC(=O)c2sccc2C)nc1	DAX1 inh-1 9.7, hgDAF12 agonist 11 | DAX1 inh confirm 9.2 | SF1 mutant ctr 7.2
CCCC1CCC2(CC1)CCC2OC(=O)Nc1ccccc1C (centres undefined)	none (no result: DAX1 inh-1, DAX1 inh-2)
O=C(NCC(c1ccccc1)c1ccccc1)[C@H](Cc1ccccc1)NC1(C(=O)NC2CCCCC2)CCC1	none (no result: DAX1 inh-1, DAX1 inh-2)
Cn1ccc(C(=O)NC(=S)Nc2ccc([N+](=O)[O-])cc2O)n1	DAX1 inh-1 8.3 | DAX1 inh confirm 10 | SF1 mutant ctr 5.8
COC(=O)CSc1nc2ccc(C)cc2[nH]1	none
COc1ccc(-c2ccc(NC(=O)c3ccco3)cc2)nn1	DAX1 inh-1 9.0 | DAX1 inh confirm 13 | SF1 mutant ctr inactive
O=C(Nc1cccc(-c2ccc(N3CCOCC3)nn2)c1)c1ccccc1	DAX1 inh-1 4.7 | DAX1 inh confirm inactive | SF1 mutant ctr inactive
Cc1ccnc(Nc2ccc(CCO)cc2)n1	DAX1 inh-1 4.8, hgDAF12 agonist 11 (no result: DAX1 inh-2) | DAX1 inh confirm 9.5 | SF1 mutant ctr 5.6
COC(=O)C1CCN(C(=O)c2ccc3nc(-c4cccc(OC)c4)oc3c2)CC1	DAX1 inh-1 4.8 | DAX1 inh confirm 8.3 | SF1 mutant ctr 5.0
COc1cc(C=Nn2c(-c3cc(C)[nH]n3)n[nH]c2=S)cc(Br)c1O	none (no result: DAX1 inh-2)
Cc1ccc(NC(=O)c2cc(-c3cc(Cl)ccc3O)n[nH]2)cc1C	none
O=C(CSc1nnc(-c2ccc(Br)cc2)o1)Nc1cccc(C(=O)O)c1	DAX1 inh-1 5.0 | DAX1 inh confirm 6.1 | SF1 mutant ctr 5.4
Cc1cc(C)c(O)c(-c2cc(C(=O)Nc3cccnc3)[nH]n2)c1	none
C=CCN1[C@H](Cc2ccccc2)COc2cc(F)ccc2S1(=O)=O	none (no result: DAX1 inh-2)
Nc1[nH]c(C(=O)c2ccc(Cl)cc2)c(-c2ccc(Br)cc2)c1C(=O)NCc1ccc(Cl)cc1Cl	none (no result: DAX1 inh-2)
CC(=O)Nc1nc2c(C)cc(NC(=O)C3CCCCC3)cc2s1	none
CC1CCN(c2ccc(-c3cccc(NC(=O)c4ccco4)c3)nn2)CC1	DAX1 inh-1 8.0 | DAX1 inh confirm 11 | SF1 mutant ctr 3.4
Cc1ccc(-c2cc(C(=O)NN=Cc3ccc(N(C)C)cc3)[nH]n2)cc1C	none (no result: DAX1 inh-2)
Fc1ccc(-n2nnc(-c3ccccc3Cl)n2)cc1	none
CC(=O)c1cccc(-c2ccnc3c2CC(C(=O)NCc2ccccc2)O3)c1 (centres undefined)	DAX1 inh-1 4.8 (no result: DAX1 inh-2) | DAX1 inh confirm 12 | SF1 mutant ctr inactive
O=C(CCc1nnc(Cc2cccc(C(F)(F)F)c2)o1)NCC(F)(F)F	none
Cc1ccc(C(=O)OCC(=O)N2CCNC2=O)c(C)c1	DAX1 inh-1 6.9 | DAX1 inh confirm 7.1 | SF1 mutant ctr 5.9
COc1ccc(/C(C)=N/Nc2nccnc2Cl)cc1	DAX1 inh-1 5.6 | DAX1 inh confirm 4.2 | SF1 mutant ctr inactive
O=c1cc(-c2ccc(O)c(O)c2)oc2ccc3ccccc3c12	DAX1 inh-1 8.4, hgDAF12 agonist 10 | DAX1 inh confirm inactive | SF1 mutant ctr inactive
